This is a sample that favours compounds with a hit; in the whole collection about 6.6% have one here.
TSG101-PTAP inh: blocks PTAP/TSG101 interaction to inhibit HIV-1 budding; Q99816; Fluorescence polarization, FITC-PTAP peptide / Tsg101 binding; Potency, µM (doses to about 115 µM), most hits filed as inhibitors; 340,000 tested, under 10 active; AID 493005; active = well fitted inhibition curve with a large enough effect in the main read-out, with a control signal flat, not every such curve was filed as active; inconclusive = small, poorly fitted or top-dose-only effect, or effect the other way, or a change in a side signal; inactive = no such curve, though single readings can be large or run the other way
Target sequence (Q99816 whole entry, looked up): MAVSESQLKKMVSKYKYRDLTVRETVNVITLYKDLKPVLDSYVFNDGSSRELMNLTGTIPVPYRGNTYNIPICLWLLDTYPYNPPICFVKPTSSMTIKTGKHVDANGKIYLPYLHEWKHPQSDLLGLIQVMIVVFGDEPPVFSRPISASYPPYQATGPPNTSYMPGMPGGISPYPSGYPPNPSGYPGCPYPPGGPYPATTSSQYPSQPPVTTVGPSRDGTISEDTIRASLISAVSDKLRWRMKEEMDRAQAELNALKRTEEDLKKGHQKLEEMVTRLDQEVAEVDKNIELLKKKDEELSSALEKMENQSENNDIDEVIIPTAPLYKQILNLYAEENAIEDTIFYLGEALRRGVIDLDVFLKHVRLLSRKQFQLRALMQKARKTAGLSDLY
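FP read-out: FITC-PTAP peptide, 50 nM final, binding Tsg101 binding domain, 10 uM final; 20 min, r.t.; 10 mM HEPES pH 7.5, 0.15 M NaCl, 0.01% Tween 20, 3 mM EDTA, 0.1 mM TCEP.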
KB-V1 MDR tox: KB-V1 MDR subline cytotoxicity; KB-V1 MDR cells viability, CellTiter-Glo, 72 h; Potency, µM (doses to about 46.1 µM), most hits filed as cytotoxic; actives 3.4% (n = 400,000); AID 1347076; note: nearly all actives have a fitted effect of over 60% in size
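Luminescent ATP read-out (CellTiter-Glo, 10 min) measures survival of drug-selected KB-V1 MDR cells after 72 h, 37 degrees C compound exposure. Medium: phenol-red-free DMEM, 10% FBS. Values from fitted concentration-response curves.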
RGS4 inh: inhibitors of human regulator of G protein signaling 4; P49798; Transcreener GDP fluorescence polarization, RGS4-accelerated GTP hydrolysis; actives 0.039% (n = 390,000); Potency, µM (titrated, usually from 114 µM), actives largely listed as inhibitors; AID 504845; note: nearly all actives have a fitted effect of over 75% in size
Target sequence (P49798 whole entry, looked up): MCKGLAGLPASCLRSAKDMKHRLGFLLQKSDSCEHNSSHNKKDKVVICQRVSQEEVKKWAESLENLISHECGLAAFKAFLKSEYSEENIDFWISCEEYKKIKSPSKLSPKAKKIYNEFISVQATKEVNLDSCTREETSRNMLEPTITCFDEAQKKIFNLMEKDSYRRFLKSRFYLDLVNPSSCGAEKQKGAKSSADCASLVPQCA
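MLSMR compounds (23 nl, pin-transferred) preincubated 10 min at room temperature with a 500nM (2x) first reagent, then RGS4 at 900nM (2x) plus Transcreener GDP mix added; fluorescence polarization (620/688 nm) read before and after 90 min at 30 °C.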
SW480 rereplic: inducers of DNA re-replication in SW480 colon cancer cells. Potency, µM (highest dose often 46.1 µM), actives largely listed as activators. actives 1.8% (n = 340,000). SW480 DNA re-replication, Hoechst DNA content imaging, 48 h; note: nearly all actives have a fitted effect of over 55% in size
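Per well, 250 cells were exposed to pinned compound for 48 hr. Nuclear DNA was visualised with Hoechst (40 min, 37 C) and total object intensity recorded by fluorescence scanning.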
KB-3-1 tox: kills parental KB-3-1 adenocarcinoma cells. KB-3-1 viability, CellTiter-Glo ATP luminescence, 72 h. Potency, µM (series often up to 46.1 µM), actives largely listed as cytotoxic. actives 1.4% (n = 400,000); note: nearly all actives have a fitted effect of over 60% in size
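Using CellTiter-Glo luminescence, growth of non-resistant KB-3-1 adenocarcinoma cells is assessed 72 h after pin-tool compound addition at 37 °C. Normalized responses across the concentration series yield fitted curves.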
MCF10A rereplic: inducers of DNA re-replication in MCF 10A breast cells. MCF 10A DNA re-replication, Hoechst nuclear intensity, 48 h. Potency, µM (highest dose often 46.1 µM), actives largely listed as activators. actives 2.9% (n = 350,000); note: nearly all actives have a fitted effect of over 50% in size
Numbers stand for hits; ! = repeats disagree; [ ] = remark or other dose. Unless noted, calls come from the whole dose curve; as a rule, active = well fitted curve in the direction sought with a large enough effect; inconclusive = small, poorly fitted or top-dose-only effect, or another doubt; inactive = no such curve, though single readings can be large; an effect the other way counts as inactive or inconclusive.

`COc1ccccc1OCCCc1c(C)n[nH]c1C` gave KB-V1 MDR tox 16.4µM, RGS4 inh inactive, SW480 rereplic inactive, KB-3-1 tox inactive and MCF10A rereplic inactive.
Screening Cc1cccc(C)c1N=C1NN=C(c2ccccc2F)CS1 returned TSG101-PTAP inh inactive, KB-V1 MDR tox 18.4µM, RGS4 inh inactive, KB-3-1 tox inconclusive and MCF10A rereplic inactive.
COc1cc([N+](=O)[O-])cc2sc(NC(=O)c3c(F)cccc3F)nc12 was read as TSG101-PTAP inh inactive, KB-V1 MDR tox inactive, RGS4 inh inactive, SW480 rereplic inactive, KB-3-1 tox inactive and MCF10A rereplic 0.73µM.
Cc1cccc(Nc2nc(N)c([N+](=O)[O-])c(NCc3ccccc3)n2)c1 was read as TSG101-PTAP inh inactive, KB-V1 MDR tox 18µM, RGS4 inh inactive, SW480 rereplic inconclusive, KB-3-1 tox inactive and MCF10A rereplic 18µM.
Screening O=C(COc1cccc(Cl)c1)NCC(c1cccs1)N1CCOCC1 (configuration not stated) returned TSG101-PTAP inh inactive, KB-V1 MDR tox inactive, RGS4 inh inactive, SW480 rereplic inactive, KB-3-1 tox inactive and MCF10A rereplic inactive.
Screening CSCC[C@H](NC(=O)OC(C)(C)C)c1nnc(SCC(=O)N(C)C)o1 returned TSG101-PTAP inh inactive, KB-V1 MDR tox inactive, RGS4 inh inactive, SW480 rereplic inactive, KB-3-1 tox inactive and MCF10A rereplic inactive.
Screening CN(C)CCN(Cc1ccco1)C(=O)c1cc2c(s1)-c1ccccc1OC2 returned RGS4 inh inactive.
For Cc1ccc(N=C2NC(=O)/C(=C/c3cccn3C)S2)cc1C the results were TSG101-PTAP inh inactive, KB-V1 MDR tox inconclusive, RGS4 inh inactive, SW480 rereplic inconclusive, KB-3-1 tox inconclusive and MCF10A rereplic 15µM.
Screening Cc1c(N=N/C(C(=O)Nc2ccccc2)=C(/O)c2ccccc2)c(=O)n(-c2ccccc2)n1C returned TSG101-PTAP inh inconclusive, KB-V1 MDR tox inactive, RGS4 inh inactive, SW480 rereplic 6.5µM, KB-3-1 tox inactive and MCF10A rereplic inactive.
Screening CSc1ncc(Cl)c(C(=O)N(Cc2ccc(C(C)C)cc2)C2CCS(=O)(=O)C2)n1 (configuration not stated) returned KB-V1 MDR tox inactive, RGS4 inh inactive and KB-3-1 tox inactive.
Screening CC(=O)c1sc(Nc2cccc3ccccc23)nc1C returned TSG101-PTAP inh inactive, KB-V1 MDR tox inactive, RGS4 inh inactive, SW480 rereplic inactive, KB-3-1 tox inactive and MCF10A rereplic inconclusive.
For CC[C@@H](C)[C@@H](C(=O)N1CCN(C(=O)OC(C)(C)C)CC1)n1cc(CCCCNC(=O)OC(C)(C)C)nn1 the results were TSG101-PTAP inh inactive, KB-V1 MDR tox 21µM, RGS4 inh inactive, SW480 rereplic inactive, KB-3-1 tox inconclusive and MCF10A rereplic inconclusive.
For COc1cc2c(NC3CCN(C)CC3)nc(N3CCN(C)CC3)nc2cc1OCCCN(C)C the results were KB-V1 MDR tox inactive and KB-3-1 tox inconclusive.
`c1ccc(-n2cnc3cc(NCc4cccs4)ccc32)cc1` gave TSG101-PTAP inh inactive, KB-V1 MDR tox 10.3µM, RGS4 inh inactive, SW480 rereplic 13µM, KB-3-1 tox inconclusive and MCF10A rereplic inconclusive.
CCOc1ccc(C(=O)NCCc2csc(-c3cccnc3)n2)cc1 was read as KB-V1 MDR tox inconclusive, RGS4 inh inactive and KB-3-1 tox inactive.
For COc1cc(/C=C/c2nc3ccccc3nc2/C=C/c2cc(OC)c(OC)c(OC)c2)cc(OC)c1OC the results were KB-V1 MDR tox inactive and KB-3-1 tox inconclusive.
`COC(=O)c1scc(-c2ccc(C)cc2)c1S(=O)(=O)N1CCN(c2ccccc2F)CC1` gave KB-V1 MDR tox inactive, RGS4 inh inactive and KB-3-1 tox inactive.
COc1ccc(S(=O)(=O)N2CCC(C)CC2)cc1OC was read as TSG101-PTAP inh inactive, KB-V1 MDR tox inactive, RGS4 inh inactive, SW480 rereplic inactive, KB-3-1 tox inactive and MCF10A rereplic inactive.
CCOC(=O)N1CCc2c(sc3c2c(=O)n(-c2ccc(CC)cc2)c(=O)n3Cc2ccc(F)cc2Cl)C1 was read as RGS4 inh inactive.
Screening COc1c(OC(C)=O)ccc(/C=C/c2ccc3cccc(OCc4ccccc4)c3n2)c1[N+](=O)[O-] returned TSG101-PTAP inh inactive, KB-V1 MDR tox inconclusive, RGS4 inh inactive, SW480 rereplic inactive, KB-3-1 tox 16.4µM and MCF10A rereplic inactive.
Cc1nc2c(sc3nc4c(cc32)COC(C)(C)C4)c(=O)n1Cc1ccccc1 was read as TSG101-PTAP inh inactive, KB-V1 MDR tox 5.17µM, RGS4 inh inactive, SW480 rereplic inactive, KB-3-1 tox inactive and MCF10A rereplic inactive.
For Cc1cccc(OCC(=O)Nc2cc(-c3nc4cc(Cl)ccc4o3)ccc2C)c1 the results were KB-V1 MDR tox inactive and KB-3-1 tox inactive.
O=C(CSc1nc(-c2ccccc2)cc(C(F)(F)F)n1)NCc1cccs1 was read as TSG101-PTAP inh inactive, KB-V1 MDR tox inactive, RGS4 inh inactive, SW480 rereplic inactive, KB-3-1 tox inactive and MCF10A rereplic 6.5µM.
CCCCc1nn2c(=O)cc(COC(=O)c3cccs3)nc2s1 was read as KB-V1 MDR tox inactive, RGS4 inh inactive and KB-3-1 tox inactive.
For N#CC1c2ccccc2-c2ccccc2N1C(=O)c1ccccc1 (configuration not stated) the results were KB-V1 MDR tox 14.6µM and KB-3-1 tox inconclusive.
COc1ccc(-c2cc3nc(C)n(N)c(=O)c3s2)cc1 was read as TSG101-PTAP inh inactive, KB-V1 MDR tox 4.6µM, RGS4 inh inactive, SW480 rereplic inactive, KB-3-1 tox inconclusive and MCF10A rereplic inactive.
For O=C(Nc1ccc2nc(SCc3ccc(Cl)cc3)sc2c1)c1ccccc1C(=O)N1CCOCC1 the results were TSG101-PTAP inh inactive, KB-V1 MDR tox inactive, RGS4 inh inactive, SW480 rereplic inactive, KB-3-1 tox inactive and MCF10A rereplic 6.5µM.
CC1(C(=O)NCc2ccco2)Cc2c(-c3cccc(C(N)=O)c3)ccnc2O1 (configuration not stated) was read as KB-V1 MDR tox inactive and KB-3-1 tox 10.3µM.
For COC(=O)[C@@]1(Cc2ccc(OC)cc2)[C@H]2c3cc(C(=O)N4CCCC4)n(Cc4ccccc4)c3C[C@H]2CN1C(=O)c1ccccc1 the results were KB-V1 MDR tox 10.3µM and KB-3-1 tox inconclusive.

Assay outcomes (PubChem)
